Growth data for eight compounds are collected here from PubChem BioAssay (NCI).

What all share (assay): NCI-60 one-dose screen, 48 h (100 = growth as untreated, 0 = no growth, -100 = all killed)
Common to all, as to details: 10 µM unless noted

Test [1] concerns DU-145 prostate.
For test [2], the system named is K-562 leukemia.
For test [3], the system named is MALME-3M melanoma.
Test [4] concerns MDA-MB-231 breast.
Test [5] deals with RXF 393 renal.
The subject of test [6] is SF-268 CNS.
The test system of test [7] is SF-295 CNS.
Test [8] concerns SF-539 CNS.
Test [9] has as its system UACC-257 melanoma.
Test [10] relates to M14 melanoma.
Test [11] deals with HCT-15 colon.
Test [12] deals with SNB-75 CNS.
In test [13] the test system is SNB-19 CNS.
Test [14] relates to U251 CNS.
The test system of test [15] is PC-3 prostate.
In test [16] the test system is SK-MEL-5 melanoma.
In test [17] the test system is UACC-62 melanoma.
In test [18] the test system is LOX IMVI melanoma.
Test [19] has as its system SK-MEL-28 melanoma.
Test [20] deals with HT29 colon.

Each structure is given as a SMILES string. This is part of a sample that, as a whole, favours compounds with a hit. Of some 83,000 tested, about 20% had one in any assay.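 Activity criterion: percent growth below 10, measured after cells in 96-well plates were exposed to a single compound concentration for 48 hours.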 Values without a mark were called inactive. Activity calls are given as the source filed them.

As for `O=C(Nc1ccccc1O)c1ccc(CNC(=O)c2sccc2Nc2ccnc(C(F)(F)F)c2)cc1`, the growth in test [1] is 46.7%; in [2], 25.1%; in test [3] it was -2.09% (active); in test [4], 53%; in test [5], 47.9%; in [6], 49.2%. The growth was 43.6% in test [7]; 48.9% in test [8]; 46.5% in test [9]; 58.3% in [10]; 47.6% in [11]; 36.9% in test [12]. Besides, the growth in [13] was 68.9%; in test [14], 40.6%; in test [15], 35.2%; in test [16] it was 25.1%; in test [17], 27.7%; in test [18], 53.6%. Besides, the growth in test [19] is 63.6%.
`COc1cc2c(c(OC)c1OC)CCC(c1cccc(NC(=O)c3ccc(Br)cc3)c1)O2` (stereo not given): the growth in test [1] was 87.9%; in test [2] it was 49.7%; in test [3], 80.4%; in [4] it was 82.6%; in [5], 89%; in test [6] it was 78.6%. The growth in test [7] is 66.9%; in test [8] it was 97.3%; in [9], 69.6%; in test [10] it was 81.3%; in test [11], 85.2%; in test [12], 86%. Also, the growth in [13] was 86%; in test [14], 90%; in test [15], 60.5%; in test [16], 71.4%; in test [17], 60.6%; in test [18] it was 90.4%. Besides, in test [19], the growth is 89.7%.
`CC1CCc2c(C(=O)Nc3ncc(Cc4cccc([N+](=O)[O-])c4)s3)csc2C1` (stereo not given): the growth in [1] was 18%; in test [2], 23.8%; in test [3], 51%; in test [4] it was 23.6%; in test [5], -24.1% (active); in test [6], 43.9%. The growth in test [7] was 14.3%; in test [8] it was -7.87% (active); in test [9], 52%; in test [10] it was 6.98% (active); in test [11], 26.2%; in [12], -14.6% (active). Further, the growth in test [13] was 31.8%; in test [14] it was 26.9%; in test [15], 35.7%; in test [16], 21.1%; in [17], 13.9%; in test [18] it was 20%. Also, in test [19], the growth was 60.7%.
In the case of `CCN(CC)CCn1c2ccc(OC)cc2c2sc3cc(OC)ccc3c(=O)c21`, the growth in test [1] was 44.9%; in test [2] it was 4.61% (active); in test [3], -27% (active); in test [4] it was 40.5%; in [5], 12.7%; in [6], 38.5%. The growth is 18.9% in [7]; 22.7% in test [8]; 41.3% in test [9]; -77.9% (active) in test [10]; 8.79% (active) in test [11]; 85.9% in test [12]. For the same compound, the growth was 28.9% in test [13]; 20.5% in test [14]; 25.6% in test [15]; 57% in test [16]; 47.2% in test [17]; -75% (active) in test [18]. The growth in test [19] was 29.7%.
Take `Cc1ccc(Nc2cc(N)nc(N)n2)cc1Cl`: the growth in test [1] was 94%; in test [2] it was 74.4%; in test [3], 97.7%; in [4], 102%; in test [5], 97.5%; in [6], 88.7%. Besides, the growth in [7] was 92.3%; in test [8] it was 96.7%; in test [9] it was 93.6%; in test [10], 93.5%; in test [11], 97.1%; in [20], 98.2%. In addition, the growth is 104% in test [13]; 94.2% in [15]; 97.5% in [16]; 90.8% in [17]; 97.3% in test [18]; 109% in test [19].
Regarding `O=C(/C=C/c1ccccc1)Nc1ncc(Cc2ccccc2Cl)s1`, the growth in test [1] was 26.9%; in test [2], 12.6%; in [3] it was 53.8%; in [4], 40.3%; in [5], -7.17% (active); in [6], 71.6%. The growth in test [7] is -2.76% (active); in test [8], -16.3% (active); in test [9], 77.1%; in [10], 8.18% (active); in test [11] it was 16%; in test [13] it was 30.5%. Moreover, the growth in test [14] is 27.2%; in test [15] it was 25.8%; in test [16], 34.3%; in test [17] it was 34.1%; in test [18], 21.3%; in [19], 55.7%.
In the case of `O=C(/C=C/c1cccc(Cl)c1)c1ccc(Nc2nc(Nc3ccc(F)cc3)nc(Nc3ccc(Cl)cc3)n2)cc1`, the growth in [1] was 162%; in test [2] it was 79.7%; in test [3], 108%; in test [4], 110%; in test [5], -9.73% (active); in test [6] it was 163%. Moreover, the growth in test [7] was 61.9%; in test [8], 142%; in [9] it was 100%; in [10], 94.9%; in test [11] it was 101%; in test [12], 95.7%. The growth in [13] is 118%; in test [14] it was 112%; in [15], 98.8%; in test [16], 90.7%; in test [17], 108%; in test [18], 104%. Also, the growth in [19] is 112%.
With `Cc1cn(-c2cc(NC(=O)c3cncc(C#Cc4cnc(N)c5ncccc45)c3)cc(C(F)(F)F)c2)cn1`, the growth in [1] is 93.7%; in test [2] it was 5.81% (active); in test [3], 23.8%; in [4], 47.1%; in [5], 59.6%; in [6] it was 67.2%. The growth in test [7] is 91%; in [8], 72.3%; in test [9], 62.5%; in test [10], 29.8%; in [11], 59.6%; in [12], 89.4%. The growth in test [13] was 106%; in test [14], 85.7%; in test [15], 84.7%; in [16] it was 18.3%; in [17] it was 35.2%; in test [18], 21.5%. Besides, in test [19], the growth is 40.5%.
